{"source": "PubChem BioAssay (NCATS)", "note": "Inconclusive results are not listed. Active and inactive are the calls of the source. Calls come from the whole dose curve; as a rule, active = well fitted inhibition curve with a large enough effect; inconclusive = small, poorly fitted or top-dose-only effect; inactive = no such curve, though single readings can be large or run the other way."}
{"target": "Rap guanine nucleotide exchange factor 3 (Homo sapiens) (UniProt O95398)", "sequence (O95398 whole entry, looked up)": "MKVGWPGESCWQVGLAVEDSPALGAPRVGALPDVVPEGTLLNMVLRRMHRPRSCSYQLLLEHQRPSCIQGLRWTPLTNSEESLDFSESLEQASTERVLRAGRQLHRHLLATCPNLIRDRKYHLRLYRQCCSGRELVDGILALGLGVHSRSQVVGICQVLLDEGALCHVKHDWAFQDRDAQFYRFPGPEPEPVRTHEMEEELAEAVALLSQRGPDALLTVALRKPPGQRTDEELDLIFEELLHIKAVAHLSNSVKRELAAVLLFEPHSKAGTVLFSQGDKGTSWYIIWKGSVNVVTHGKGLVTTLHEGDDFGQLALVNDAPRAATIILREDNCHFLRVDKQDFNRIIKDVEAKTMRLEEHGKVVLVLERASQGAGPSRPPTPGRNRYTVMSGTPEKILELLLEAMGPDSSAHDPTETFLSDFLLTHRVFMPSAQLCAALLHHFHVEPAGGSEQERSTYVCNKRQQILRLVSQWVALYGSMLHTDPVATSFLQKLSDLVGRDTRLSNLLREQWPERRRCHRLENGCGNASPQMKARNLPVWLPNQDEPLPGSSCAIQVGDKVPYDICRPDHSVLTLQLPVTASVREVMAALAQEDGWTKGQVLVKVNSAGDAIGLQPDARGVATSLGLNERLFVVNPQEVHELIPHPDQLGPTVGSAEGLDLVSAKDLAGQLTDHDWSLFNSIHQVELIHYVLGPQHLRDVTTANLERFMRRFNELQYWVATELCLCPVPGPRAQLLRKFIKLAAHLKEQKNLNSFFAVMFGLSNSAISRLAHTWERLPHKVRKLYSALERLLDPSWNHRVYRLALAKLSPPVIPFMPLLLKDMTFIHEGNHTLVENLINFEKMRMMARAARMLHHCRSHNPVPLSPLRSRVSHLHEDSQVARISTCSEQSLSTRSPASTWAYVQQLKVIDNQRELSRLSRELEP", "experiment": "Counterscreen qHTS for antagonist of cAMP-regulated guanine nucleotide exchange factor 3 (EPAC1) (AID 1645888); note: % of control where 0% means no effect", "details": "Rap1B-BODIPY-GDP nucleotide exchange, fluorescence; series mostly up to 30.8 µM; activity change, negative = inhibition: at the top concentration", "description": "Assay Provider (PI): Xiaodong Cheng Ph.D. The University of Texas Medical Branch, […], TX MLPCN Grant: NS066510 In multi-cellular eukaryotic organisms, the effects of cAMP are transduced by two ubiquitously-expressed intracellular cAMP receptors, the classic protein kinase A/cAMP-dependent protein kinase (PKA/cAPK) and the more recently discovered exchange protein directly activated by cAMP/cAMP-regulated guanine nucleotide exchange factor (EPAC/cAMP-GEF). Both PKA and EPAC are ubiquitously expressed in all tissues, and an increase in intracellular cAMP levels will lead to the activation of both PKA and EPAC. Therefore, careful dissections of the individual role and relative contribution of EPAC and PKA within the overall cAMP signaling in various model systems are critical for further elucidating the mechanism of cAMP signaling. To date no EPAC-specific antagonists and agonist, as well as isoform-specific agonists have been reported, and developing EPAC-specific pharmacological probes to determine the physiological functions that EPAC play in the overall cAMP-mediated signaling remains a major challenge within the research field. Furthermore, identified regulators of EPAC may lead to new mechanism-based therapeutic strategies specifically targeting the EPAC / cAMP-signaling components as EPAC has been implicated to play important roles in major human pathological conditions such as diabetes, heart disease, and cancer. This qHTS will be used to screen the Molecular Libraries Small Molecule Repository (MLSMR) as a concentration-titration series using the NCGC unique quantitative screening (qHTS) platform to find activators for EPAC1. In addition, this assay will also be used as a counterscreen for the EPAC2 qHTS. This fluorescent based assay is developed and validated for EPAC1 that measures exchange using EPAC effector Rap1 complex with BODIPY-GDP, a GDP analog with a tethered fluorophores. Activators are identified by monitoring the change in fluorescence signal as the exchanged free BODIPY-GDP has a reduced fluorescence compared to Rap1-bound BODIPY-GDP. Increase in signal (activation) is the desired outcome for the EPAC1 agonist while no activity in this assay is desired for the EPAC2 agonist counterscreen. Reference: [1] de Rooij, J., Zwartkruis, F. J., Verheijen, M. H., Cool, R. H., Nijman, S. M., Wittinghofer, A., and Bos, J.L. (1998) Nature 396, 474-477. Kawasaki, H., Springett, G. M., Mochizuki, N., Toki, S., Nakaya, M., Matsuda, M., Housman, D. E., and Graybiel, A. M. (1998) Science 282, 2275-2279.\nEPAC1 Counterscreen PROTOCOL TABLE SEQUENCE No. (e.g., 1, 2, 3, etc.); […] (e.g., Cells, Incubation, Reagent, etc.); VALUE and DESCRIPTION. 1. Reagent. 3 uL. [1x] 250 nM Rap1B-BODIPY-GDP, and 50 uM GDP. 2a. Compound. 23 nL. Control 6,572 uM cAMP (working concentration). 2b, 2c. Compound. 23 nL. Control activator and inhibitor; 234 - 30,000 uM cAMP and 16.4 - 10,000 uM. 2d. Compound. 46 nL. MLSMR follow-up library; 0.64 - 10,000 uM. 3. Time. 15 sec, 1000rpm. Centrifuge. 4. Time. 5 min. Incubation at room temperature. 5. Detector. Fluorescence. (Read 1), Ex/Em = 480 nm / 540 nm. 6. Time. 30 min. Incubation at room temperature. 7. Detector. Fluorescence. (Read 2), Ex/Em = 480 nm/ 540 nm. 8. Reagent. 1uL. Dispense either [4x] 10 uM cAMP or buffer. 9. Time. 15 sec, 1000 rpm. Centrifuge. 10. Time. 5 min. Incubation at room temperature. 11. Detector. Fluorescence. (Read 3), Ex/Em = 480 nm / 540 nm. 12. Time. 30 min. Incubation at room temperature. 13. Detector. Fluorescence. (Read 4), Ex/Em = 480 nm / 540 nm. NOTES (numbers refer to Sequence numbers above; values are from representative experiments) 1. Medium-binding black solid-bottom Greiner plates (789176-F). Dispense 3 uL of [1x] 250 nM Rap1B-BODIPY-GDP, and 50 uM GDP into columns 1 to 48. 2a. Control compound cAMP (6,572 uM, column 3, rows 1 to 32) single pin-transferred for a [final] of 50 uM. 2b. […]"}
{"smiles": "CC(=O)c1ccc(N2CCN(S(=O)(=O)c3ccc4c(c3)C(Cl)(Cl)C(=O)N4)CC2)cc1", "activity change, negative = inhibition": "20.1% [at 154 µM] (inactive)"}
{"smiles": "CC(=O)NC(c1cc(Cl)c2ccccc2c1O)C(C)C", "note": "(stereo not given)", "activity change, negative = inhibition": "2.64% (inactive)"}
{"smiles": "Cc1ccc(P(=O)(CSC(=N)N)c2ccc(C)cc2)cc1", "activity change, negative = inhibition": "-3% (inactive)"}
{"smiles": "CC(/C=C1\\SC(=S)N(CC(=O)O)C1=O)=C\\c1ccccc1", "activity change, negative = inhibition": "-26.5% [at 154 µM] (inactive)"}
{"smiles": "O=C(CSc1nnc(-c2cccc(S(=O)(=O)N3CCCC3)c2)n1-c1ccccc1)Nc1ccc(C(=O)O)cc1", "activity change, negative = inhibition": "12.8% (inactive)"}
{"smiles": "CCC(=O)NC(c1cccs1)c1cc(Cl)c2ccccc2c1O", "note": "(stereo not given)", "activity change, negative = inhibition": "-14.7% (inactive)"}
{"smiles": "CCC(=O)NC(c1cccs1)c1cc(Cl)c2cccnc2c1O", "note": "(stereo not given)", "activity change, negative = inhibition": "-16.6% [at 154 µM] (inactive)"}
{"smiles": "CC(=O)NS(=O)(=O)c1ccc(NC(=O)c2cc(-c3ccc(C)c(C)c3)nc3ccccc23)cc1", "activity change, negative = inhibition": "-1.74% (inactive)"}
{"smiles": "CCC(=O)NC(c1ccco1)c1cc(Cl)c2ccccc2c1O", "note": "(stereo not given)", "activity change, negative = inhibition": "9.4% [at 154 µM] (inactive)"}
{"smiles": "O=C1Cc2cc(S(=O)(=O)N3CCNCC3)ccc2N1", "activity change, negative = inhibition": "2.43% (inactive)"}
{"smiles": "O=C(CSc1nc2ccccc2n1CCc1ccccc1)c1ccc(O)c(O)c1", "activity change, negative = inhibition": "1.89% [at 154 µM] (inactive)"}
{"smiles": "CCN(CC)C(=O)CC(c1ccc2c(c1)OCO2)c1c(O)cc(OC)cc1OC", "note": "(stereo not given)", "activity change, negative = inhibition": "1.77% [at 154 µM] (inactive)"}
{"smiles": "CN1C2CC(OC(=O)C(CO)c3ccccc3)CC1C1OC12", "note": "(stereo not given)", "activity change, negative = inhibition": "-24.2% (inactive)"}
{"smiles": "Nc1ncnc2c1C(c1ccccc1)c1c(ccc3ccccc13)O2", "note": "(stereo not given)", "activity change, negative = inhibition": "0.286% [at 154 µM] (inactive)"}
{"smiles": "CC(=O)NC(c1cccs1)c1cc(Br)c2cccnc2c1O", "note": "(stereo not given)", "activity change, negative = inhibition": "-19.9% (inactive)"}
{"smiles": "CCOc1ccccc1CNc1ncnc2ccc(-c3c(C)noc3C)cc12", "activity change, negative = inhibition": "-0.521% [at 154 µM] (inactive)"}
{"smiles": "COc1cccc(-c2ccc3ncnc(N(C)Cc4ccco4)c3c2)c1", "activity change, negative = inhibition": "-16.3% (inactive)"}
{"smiles": "COc1ccc(N2C(=O)c3ccccc3C2=O)cc1", "activity change, negative = inhibition": "-1.17% [at 154 µM] (inactive)"}
{"smiles": "CCC(=O)NC(c1cc(Cl)c2ccccc2c1O)C(C)C", "note": "(stereo not given)", "activity change, negative = inhibition": "-3.29% [at 154 µM] (inactive)"}
{"smiles": "CC(=O)NC(c1ccco1)c1cc(Cl)c2ccccc2c1O", "note": "(stereo not given)", "activity change, negative = inhibition": "-13.5% (inactive)"}
